Laboratory results reported in PubChem BioAssay (NCATS).
Results filed as inconclusive are left out. The source made the active and inactive calls. The call rests on the fitted dose curve; in most records, active means well fitted curve in the direction sought with a large enough effect; inconclusive means small, poorly fitted or top-dose-only effect, or another doubt; inactive means no such curve, though single readings can be large; an effect the other way counts as inactive or inconclusive.

Experiments:
[1] = Quantitative High-Throughput drug screen in 47 multiple myeloma cell lines against the NCATS MIPE library collection: KHM11_PLB cell viability assay (AID 1918962); further: nearly all actives have a fitted effect of over 35% in size
How it was run: (§1)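 Approved and investigational drugs from MIPE 4.0 were added by pin tool to 500 cells per well. After 48 hours at 37C, ATP-based CellTiter-Glo luminescence indicated remaining viability.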

[2] = Quantitative High-Throughput drug screen in 47 multiple myeloma cell lines against the NCATS MIPE library collection: JIM3_ECACC cell viability assay (AID 1918963; further: nearly all actives have a fitted effect of over 35% in size)
How it was run: as §1

[3] = Quantitative High-Throughput drug screen in 47 multiple myeloma cell lines against the NCATS MIPE library collection: KMS27_JCRB cell viability assay (AID 1918970); conditions: KMS27 myeloma cells, CellTiter-Glo ATP viability, 48 h; viability (% of DMSO): at 45.8 µM (top of the series); further: nearly all actives have a fitted effect of over 30% in size
How it was run: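 Myeloma cells (500 per well) were exposed to MIPE 4.0 compounds for 48 h at 37 °C, 5% CO2; viability was read as ATP luminescence with CellTiter-Glo, normalized to DMSO-only (100%) and media-only (0%) wells.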

[4] = Quantitative High-Throughput drug screen in 47 multiple myeloma cell lines against the NCATS MIPE library collection: KMS12BM_JCRB cell viability assay (AID 1918971); further: nearly all actives have a fitted effect of over 35% in size
How it was run: (§2)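 We plated 500 myeloma cells per well, pinned in MIPE 4.0 compounds, and incubated for 48 hours at 37C. ATP was then quantified with CellTiter-Glo, with DMSO and media-only wells defining 100% and 0%.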

[5] = Quantitative High-Throughput drug screen in 47 multiple myeloma cell lines against the NCATS MIPE library collection: KMS12PE_JCRB cell viability assay (AID 1918972); further: nearly all actives have a fitted effect of over 30% in size
How it was run: (§3)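 Inhibition of cell viability is measured here. Each line was plated at 500 cells per well, treated with MIPE 4.0 drugs, kept 48 hours at 37C, then assayed for ATP content by CellTiter-Glo luminescence.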

[6] = Quantitative High-Throughput drug screen in 47 multiple myeloma cell lines against the NCATS MIPE library collection: KMS26_JCRB cell viability assay (AID 1918975); further: nearly all actives have a fitted effect of over 45% in size
How it was run: as §2

[7] = Quantitative High-Throughput drug screen in 47 multiple myeloma cell lines against the NCATS MIPE library collection: MOLP8_DSMZ cell viability assay (AID 1918977); further: nearly all actives have a fitted effect of over 45% in size
How it was run: (§4)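 ATP-based luminescence (CellTiter-Glo, 5 min RT incubation) quantified surviving cells following two days' treatment with MIPE 4.0 agents at 37 °C, 5% CO2.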

[8] = Quantitative High-Throughput drug screen in 47 multiple myeloma cell lines against the NCATS MIPE library collection: NCIH929_DSMZ cell viability assay (AID 1918978); further: nearly all actives have a fitted effect of over 35% in size
How it was run: as §4

[9] = Quantitative High-Throughput drug screen in 47 multiple myeloma cell lines against the NCATS MIPE library collection: OCIMY1_PLB cell viability assay (AID 1918979); further: nearly all actives have a fitted effect of over 35% in size
How it was run: as §4

[10] = Quantitative High-Throughput drug screen in 47 multiple myeloma cell lines against the NCATS MIPE library collection: MM1R_ATCC cell viability assay (AID 1918981); further: nearly all actives have a fitted effect of over 35% in size
How it was run: as §4

[11] = Quantitative High-Throughput drug screen in 47 multiple myeloma cell lines against the NCATS MIPE library collection: JJN3_DSMZ cell viability assay (AID 1918966; further: nearly all actives have a fitted effect of over 50% in size)
How it was run: (§5)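 Primary qHTS used for cherry-picking: cells at 500/well, library compounds for 48 h (37C, 5% CO2), luminescent ATP assay.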

[12] = Quantitative High-Throughput drug screen in 47 multiple myeloma cell lines against the NCATS MIPE library collection: H1112_PLB cell viability assay (AID 1918967; further: nearly all actives have a fitted effect of over 30% in size)
How it was run: as §5

[13] = Quantitative High-Throughput drug screen in 47 multiple myeloma cell lines against the NCATS MIPE library collection: JIM1_ECACC cell viability assay (AID 1918964)
How it was run: as §5

[14] = Quantitative High-Throughput drug screen in 47 multiple myeloma cell lines against the NCATS MIPE library collection: INA6_PLB cell viability assay (AID 1918965; further: nearly all actives have a fitted effect of over 55% in size)
How it was run: as §3

[15] = Quantitative High-Throughput drug screen in 47 multiple myeloma cell lines against the NCATS MIPE library collection: Karpas25_ECACC cell viability assay (AID 1918968; further: nearly all actives have a fitted effect of over 35% in size)
How it was run: as §5

[16] = Quantitative High-Throughput drug screen in 47 multiple myeloma cell lines against the NCATS MIPE library collection: KMS21BM_JCRB cell viability assay (AID 1918974); conditions: ATP luminescence, 48 h; viability: at 45.8 µM (top of the series)
How it was run: as §5

[17] = Quantitative High-Throughput drug screen in 47 multiple myeloma cell lines against the NCATS MIPE library collection: MMM1_PLB cell viability assay (AID 1918976); further: nearly all actives have a fitted effect of over 35% in size
How it was run: as §4

[18] = Quantitative High-Throughput drug screen in 47 multiple myeloma cell lines against the NCATS MIPE library collection: MM1S_ATCC cell viability assay (AID 1918980); further: nearly all actives have a fitted effect of over 45% in size
How it was run: as §4

[19] = Quantitative High-Throughput drug screen in 47 multiple myeloma cell lines against the NCATS MIPE library collection: KMS20_JCRB cell viability assay (AID 1918973); further: nearly all actives have a fitted effect of over 45% in size
How it was run: as §5

Measured: Potency
Potency means the concentration at half of the fitted maximal effect.

O=C(O)CCCCC(CCSCc1ccccc1)SCc1ccccc1 (centres undefined)
inactive: [1] | [2] | [4] | [6] | [7] | [8] | [9] | [10]
active: [3] 13.2 µM | [5] 16.6 µM

O=C(C=CC=Cc1ccc2c(c1)OCO2)N1CCCCC1
active: [5] 16.6 µM
inactive: [1] | [2] | [11] | [12] | [4] | [7] | [9]

N#Cc1c(NC(=O)c2cccc3ccccc23)sc2c1CCCC2
active: [2] 0.209 µM | [13] 0.187 µM | [14] 0.296 µM | [11] 2.64 µM | [12] 0.418 µM | [15] 0.743 µM | [3] 0.0209 µM | [4] 0.526 µM | [5] 0.332 µM | [16] 0.526 µM | [6] 3.32 µM | [17] 5.26 µM | [8] 2.35 µM | [18] 1.05 µM

C=C1C(=CC=C2CCC[C@]3(C)[C@@H]([C@H](C)CCCC(C)(C)O)CC[C@@H]23)C[C@@H](O)C[C@@H]1O
inactive: [9]
active: [1] 10.5 µM | [13] 5.26 µM | [14] 5.9 µM | [12] 7.43 µM | [15] 5.9 µM | [3] 1.66 µM | [4] 20.9 µM | [5] 6.62 µM | [6] 18.7 µM | [17] 20.9 µM | [7] 16.6 µM | [18] 1.48 µM | [10] 18.7 µM

FC(F)c1nc2ccccc2n1-c1nc(N2CCOCC2)nc(N2CCOCC2)n1
active: [1] 0.469 µM | [2] 0.372 µM | [14] 0.296 µM | [11] 0.743 µM | [15] 0.0935 µM | [3] 0.105 µM | [4] 1.66 µM | [19] 0.332 µM | [6] 0.743 µM | [17] 0.526 µM | [7] 0.132 µM | [8] 0.105 µM | [18] 0.59 µM

CN1C(C(=O)Nc2ccccn2)=C(O)c2sc(Cl)cc2S1(=O)=O
active: [1] 3.32 µM | [2] 3.72 µM | [14] 2.64 µM | [11] 3.72 µM | [15] 2.64 µM | [19] 2.09 µM | [17] 20.9 µM | [8] 1.66 µM | [18] 5.26 µM | [10] 18.7 µM
inactive: [3] | [5] | [9]

CCOc1cc2ncc(C#N)c(Nc3ccc(OCc4ccccn4)c(Cl)c3)c2cc1NC(=O)C=CCN(C)C
active: [1] 0.935 µM | [13] 0.418 µM | [14] 0.264 µM | [11] 5.9 µM | [15] 0.662 µM | [3] 0.264 µM | [4] 5.26 µM | [5] 0.264 µM | [19] 0.935 µM | [8] 0.833 µM | [18] 0.526 µM | [10] 11.8 µM

CCc1nc(-c2cccc(C)c2)c(-c2ccnc(NC(=O)c3ccccc3)c2)s1
active: [1] 0.935 µM | [13] 9.35 µM | [14] 16.6 µM | [12] 14.8 µM | [4] 23.5 µM | [5] 6.62 µM | [17] 16.6 µM | [18] 20.9 µM
inactive: [3]

N#CC(=Cc1ccc(O)c(O)c1)C(=O)NCc1ccccc1
inactive: [9]
active: [1] 9.35 µM | [2] 8.33 µM | [14] 16.6 µM | [12] 7.43 µM | [3] 0.833 µM | [19] 8.33 µM | [17] 3.32 µM | [18] 26.4 µM

C[C@H]1O[C@H](O[C@H]2[C@H](O)[C@@H](O)[C@@H](O[C@H]3[C@H](O)[C@@H](O)C(O)O[C@H]3CO)O[C@H]2CO)[C@H](O)[C@@H](O)[C@H]1N[C@H]1C=C(CO)[C@@H](O)[C@H](O)[C@@H]1O (some centres undefined)
inactive: [1] | [2] | [14] | [12] | [6] | [7] | [9] | [18] | [10]

COC[C@H](NC(=O)c1cnc(C)s1)C(=O)N[C@@H](COC)C(=O)N[C@@H](Cc1ccccc1)C(=O)[C@@]1(C)CO1
active: [2] 0.296 µM | [13] 0.059 µM | [14] 0.0743 µM | [11] 0.0935 µM | [12] 0.0935 µM | [15] 0.0743 µM | [3] 0.0743 µM | [4] 0.0935 µM | [5] 0.0372 µM | [19] 0.132 µM | [6] 0.148 µM | [17] 1.05 µM | [7] 0.0469 µM | [8] 0.0526 µM | [9] 0.0418 µM | [18] 0.059 µM | [10] 0.0418 µM

O=C1CSC(=O)N1C(CCc1ccncc1)COc1ccc(-c2cccc([N+](=O)[O-])c2)cc1 (centres undefined)
active: [1] 10.5 µM | [14] 5.9 µM | [11] 18.7 µM | [12] 7.43 µM | [15] 2.64 µM | [4] 7.43 µM | [19] 10.5 µM | [6] 4.18 µM | [17] 4.18 µM | [8] 18.7 µM | [18] 0.935 µM | [10] 2.35 µM
inactive: [13] | [3] | [5]

CN1CCCN(C(=O)c2cccc(-c3ccc(C=C4C(=O)Nc5ccc(Cl)cc54)o3)c2)CC1
active: [2] 26.4 µM | [13] 6.62 µM | [14] 7.43 µM | [11] 18.7 µM | [12] 26.4 µM | [15] 8.33 µM | [3] 3.32 µM | [4] 23.5 µM | [5] 7.43 µM | [19] 4.69 µM | [16] 7.43 µM | [6] 18.7 µM | [17] 8.33 µM | [7] 4.18 µM | [18] 14.8 µM | [10] 5.9 µM
